The values that follow come from PubChem BioAssay (NCI).

Compounds without any hit were thinned out: in the full panel of roughly 83,000, 20% have a hit.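 The test compound was applied at a single concentration to cells in 96-well plates for 48 hours, and percent growth was recorded.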 A number with no mark means an inactive call. Activity calls are given as the source filed them. Rule for the calls: active = growth percent below 10; inactive = the rest.

Assay in all cases: NCI-60 one-dose screen, 48 h (100 = growth as untreated, 0 = no growth, -100 = all killed)
Common to all, as to conditions: 10 µM unless noted

For assay [1], the system named is NCI-H23 lung.
The test system of assay [2] is NCI-H226 lung.
Assay [3] has as its system NCI-H322M lung.
The test system of assay [4] is HOP-62 NSCLC.
The subject of assay [5] is NCI-H460 lung.
Assay [6] concerns HOP-92 NSCLC.
Assay [7] deals with NCI-H522 lung.
In assay [8] the test system is A549/ATCC NSCLC.
For assay [9], the system named is 786-0 renal.
For assay [10], the system named is COLO 205 colon.
Assay [11] concerns DU-145 prostate.
In assay [12] the test system is K-562 leukemia.
Assay [13] deals with MALME-3M melanoma.
The test system of assay [14] is MDA-MB-231 breast.
For assay [15], the system named is RXF 393 renal.
The subject of assay [16] is SF-268 CNS.
The test system of assay [17] is SF-295 CNS.
For assay [18], the system named is SF-539 CNS.
Assay [19] deals with UACC-257 melanoma.
In assay [20] the test system is M14 melanoma.

Turning to `NNC(=S)N/N=C/c1ccccn1`, the growth is 30.9% in [1]; 34.3% in assay [2]; 46.2% in [3]; 13% in assay [4]; 9.74% (active) in [5]; 21% in assay [6]. Further, the growth was -14.3% (active) in assay [7]; 46.9% in assay [8]; 24.4% in assay [9]; 15% in assay [10]; 34.5% in [11]; 19.4% in assay [12]. The growth in assay [13] is 54.3%; in assay [14], 47.2%; in [15], 25.2%; in [16] it was 42.9%; in [17] it was 33.5%; in assay [18] it was 11.2%. Moreover, the growth is 45.7% in [19] and 23.7% in assay [20].
As for `NC(=O)c1c(NC(=O)c2ccc(Cl)cc2)sc2c1CCC(=O)C2`, the growth was 51.6% in [1]; 97.8% in assay [2]; 94% in assay [3]; 106% in assay [4]; 100% in assay [5]; 77.4% in [6]. Also, the growth in assay [7] was 7.79% (active); in [8], 98.5%; in [9] it was 94.3%; in assay [10], 75.9%; in assay [11], 98.6%; in [12], 13.9%. For the same compound, the growth is 92.7% in assay [13]; 86.3% in [14]; 56.7% in assay [15]; 47.5% in [16]; 96.2% in assay [17]; 43.2% in [18]. Besides, the growth in assay [19] was 91.6%; in [20], 51.5%.
For the compound `Cc1ccc(C)c(-n2c(-c3ccc(Br)cc3)csc2=NC(=O)c2ccccc2F)c1`, the growth in [1] is 54.7%; in [2] it was 82.5%; in [3], 92.8%; in [4], 95.8%; in assay [5], 40.3%; in [6] it was 67.6%. Also, the growth in [7] was 168%; in assay [8] it was 71.4%; in assay [9], 71.1%; in assay [10] it was 92.9%; in assay [11], 102%; in assay [12] it was 23.9%. Also, the growth was 73.9% in [13]; 84.1% in assay [14]; 81.8% in [15]; 99.6% in assay [16]; 73% in assay [17]; 89% in assay [18]. Also, the growth in assay [19] was 57%; in assay [20], 81.3%.
As for `Cc1ccc(-c2cc(C(=O)N3N=C(c4ccc(N)cc4)CC3c3ccc(Cl)cc3)c3ccccc3n2)cc1` (stereo not given), the growth was 49.4% in assay [1]; 72.1% in assay [2]; 48.3% in assay [3]; 33.9% in assay [4]; 12.9% in [5]; 41.2% in [6]. The growth is -2.26% (active) in assay [7]; 21.4% in assay [8]; 24.3% in assay [9]; 2.01% (active) in assay [10]; 18.6% in assay [11]; 7.72% (active) in [12]. In addition, the growth in assay [13] was 67%; in [14], 44.5%; in [15], -0.262% (active); in [16] it was 38.9%; in assay [17], 21.4%; in assay [18], -2.29% (active). In addition, the growth in assay [19] is 43.7%; in [20], -24% (active).
As to `COc1ccc(/C=C/C(=O)c2cc3c(N)c(C(=O)Nc4ccccc4C)sc3nc2C)cc1`, the growth in assay [1] was 36.1%; in assay [2], 53.3%; in assay [3] it was 35.7%; in assay [4] it was 32.6%; in assay [5], 1.23% (active); in assay [6] it was 79.2%. The growth in [7] is -28.4% (active); in assay [8], 20.1%; in [9], 21.3%; in assay [10], -30.3% (active); in [11], 13%; in assay [12], 15.3%. Moreover, the growth in [13] was 51.7%; in assay [14], 15.5%; in [15], -23.1% (active); in assay [16], 32.3%; in assay [17], 14.2%; in assay [18] it was -38.2% (active). Besides, the growth in assay [19] is 64.8%; in [20], 3.29% (active).
For `NS(=O)(=O)c1ccc(N/C=C/C(=O)c2cc3ccccc3oc2=O)cc1`, the growth was 88% in assay [1]; 86.9% in assay [2]; 92.9% in assay [3]; 84.7% in assay [4]; 96.8% in [5]; 76.1% in assay [6]. Further, the growth in [7] was 96.3%; in assay [8] it was 97.1%; in assay [9], 96.1%; in assay [10], 102%; in [11], 109%; in [12], 94.8%. Moreover, the growth in [13] was 85%; in assay [14], 85.2%; in [15] it was 102%; in assay [16] it was 95.5%; in assay [17], 103%; in assay [18], 93%. The values for the growth in assay [19] and in [20] were 110% and 89.5%, respectively.
Turning to `COc1ccc(-c2nnc(SCC(=O)Nc3ccc(/C(C)=N\O)cc3)n2-c2ccccc2)cc1OC`, the growth in assay [1] was 68.8%; in assay [2] it was 81.9%; in [3], 75.7%; in assay [4], -26.4% (active); in assay [5] it was 102%; in [6], -8.56% (active). The growth was 35.3% in [7]; 70.7% in assay [8]; 64.5% in assay [9]; 99.1% in assay [10]; 88.3% in assay [11]; 105% in assay [12]. In addition, the growth in assay [13] is 61.8%; in assay [14] it was 47.9%; in [15] it was 32.3%; in assay [16], 30.6%; in [17] it was 39.1%; in [18] it was 43%. The values for the growth in [19] and in assay [20] were 91.8% and 89.9%, respectively.
On to `CCCCc1oc2ccccc2c1C(=O)c1ccc(O)cc1`, for which the growth is -5.52% (active) in assay [1]; 92.8% in assay [2]; 85.1% in [3]; 79.3% in [4]; 84.4% in assay [5]; 68.2% in [6]. The growth was 66.7% in assay [7]; 76.6% in assay [8]; 79.5% in assay [9]; 118% in assay [10]; 101% in assay [11]; 37.8% in [12]. In addition, the growth in assay [13] was 85.4%; in assay [14], 79.1%; in assay [15], 72.7%; in assay [16], 94.2%; in assay [17], 175%; in assay [18], 82.5%. The growth was 76.8% in [19] and 92.2% in assay [20].
